Assay results taken from paper PMC5540273 (PLoS ONE, 2017).

Legend:
Conditions in all cases: concentration: 1 μM, replicates: in singlicate; n = 1
EPHA7 = test system: EPHA7
EPHA8 = test system: EPHA8
EPHB1 = test system: EPHB1
EPHB2 = test system: EPHB2
EPHB3 = test system: EPHB3
EPHB4 = test system: EPHB4
EPHB6 = test system: EPHB6
ERBB2 = test system: ERBB2
ERBB3 = test system: ERBB3
ERBB4 = test system: ERBB4
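Note: KINOMEscan kinase panel screen.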

SMILES | %Inh (EPHA7) | %Inh (EPHA8) | %Inh (EPHB1) | %Inh (EPHB2) | %Inh (EPHB3) | %Inh (EPHB4) | %Inh (EPHB6) | %Inh (ERBB2) | %Inh (ERBB3) | %Inh (ERBB4)
Cl.NC(=O)c1cccc(Nc2nccc(Nc3ccc(Oc4c(Cl)cccc4Cl)c(Cl)c3)n2)c1 [GW659009] | 0% | 6% | 93.5% | 0% | 0% | 0% | 32% | 92.5% | 93.3% | 93.9%
Cc1ccc(C(=O)N2CC[C@@H](O)C2)cc1-n1c(C)cc(OCc2ccc(F)cc2F)c(Br)c1=O | 0% | 85% | 84% | 8% | 0% | 0% | 92% | 36% | 0% | 35%
Cn1cc(-c2ccc3c(c2)CCN3C(=O)Cc2cccc(F)c2)c2c(N)ncnc21 [GSK2603358] | 7% | 11% | 0% | 0% | 13% | 16% | 98.7% | 40% | 0% | 12%
CC(=O)Nc1nc2cnc(Nc3cc(NC(=O)c4cccc(C5(C#N)CC5)c4Cl)ccc3C)nc2s1 | 0% | 55% | 10% | 50% | 10% | 34% | 64% | 14% | 7% | 4%
CN(C)S(=O)(=O)c1cc(-c2ccc3nccc(-c4cccc(S(N)(=O)=O)c4)c3c2)cnc1N [GSK1669921] | 15% | 27% | 31% | 0% | 11% | 16% | 25% | 15% | 0% | 0%
Cc1ccc(F)c(C(=O)Nc2cccc(-c3nn4ccccc4c3-c3ccnc(Nc4cccc(F)c4)n3)c2)c1F [GSK361061] | 41% | 53% | 40% | 0% | 9% | 10% | 94.3% | 88% | 25% | 96.4%
COc1cccc(C2=C(Nc3ccc(Cl)c(C(=O)O)c3)C(=O)NC2=O)c1 [SB-390769] | 0% | 15% | 0% | 23% | 10% | 10% | 100% | 28% | 5% | 0%
COC(=O)Nc1nc2cc(Oc3ccc(NC(=O)Nc4cc(C(F)(F)F)ccc4F)cn3)ccc2[nH]1.Cl.Cl [GW681170] | 82% | 98.2% | 63% | 78% | 12% | 55% | 86% | 22% | 2% | 2%
COc1cc(Nc2nccc(-c3c(-c4cccc(NC(=O)c5c(F)cccc5F)c4)nn4ccccc34)n2)cc(OC)c1OC [GSK323521] | 15% | 20% | 14% | 9% | 1% | 8% | 71% | 6% | 0% | 12%
COc1cc(Nc2nccc(N3CCC(NC(=O)c4cc5ccccc5s4)C3)n2)cc(OC)c1OC (centres unmarked) [GSK1379760] | 4% | 17% | 6% | 26% | 5% | 15% | 61% | 6% | 12% | 0%
COc1cc(Nc2ncc3c(C)nc(-c4cc5ccccc5[nH]4)n3n2)cc(OC)c1OC [GW869516] | 0% | 4% | 58% | 36% | 0% | 47% | 0% | 14% | 26% | 34%
C[C@@H](Oc1cc(-n2cnc3cc(-c4ccnc(NCCS(C)(=O)=O)c4)ccc32)sc1C(N)=O)c1ccccc1Cl [GSK907232] | 6% | 23% | 19% | 0% | 10% | 3% | 60% | 0% | 0% | 0%
O=C(Nc1cccc(Oc2ccc3nc(NC(=O)C4CC4)cn3n2)c1)c1ccccc1C(F)(F)F | 0% | 29% | 6% | 19% | 7% | 10% | 31% | 25% | 52% | 20%
CCn1c(-c2nonc2N)nc2c(C#CC(C)(C)O)nc(OC[C@H](N)c3ccccc3)cc21 [GSK943949] | 0% | 0% | 8% | 0% | 0% | 0% | 28% | 12% | 0% | 0%
CCCCc1nn2ncccc2c1-c1ccnc(Nc2ccc(N3CCN(C)CC3)cc2)n1 [GW684941] | 0% | 73% | 65% | 26% | 18% | 62% | 97.7% | 69% | 72% | 66%
FC(F)(F)c1ccc(/C=C/c2cncnc2Nc2ccc3[nH]c(Cc4ccccc4)nc3c2)cc1 [GW709199] | 0% | 1% | 9% | 7% | 5% | 37% | 0% | 69% | 69% | 72%

SMILES | %Inh (EPHA7) | %Inh (EPHA8) | %Inh (EPHB1) | %Inh (EPHB2) | %Inh (EPHB3) | %Inh (EPHB4) | %Inh (EPHB6) | %Inh (ERBB2) | %Inh (ERBB3) | %Inh (ERBB4)
Nc1ncc(-c2ccc3nccc(-c4ccncc4)c3c2)cc1S(=O)(=O)N1CCOCC1 [GSK1627798] | 4% | 15% | 1% | 0% | 3% | 3% | 36% | 0% | 0% | 0%
Cl.Cl.NCC(NC(=O)c1cc(-c2ccccc2)c(-c2ccnc3[nH]ccc23)s1)c1ccccc1 (centres unmarked) [GSK1321561] | 11% | 50% | 16% | 0% | 7% | 19% | 2% | 58% | 0% | 49%
CN1CCN(CCCNc2nccc(-c3c(-c4ccc(F)cc4)nn4cc(C(F)(F)F)ccc34)n2)CC1 [GW621581] | 0% | 15% | 13% | 0% | 0% | 9% | 26% | 0% | 0% | 0%
CN(C)Cc1ccc(-c2ccc3c(Nc4ccc(Oc5ccccn5)cc4)ccnc3c2)o1 [GW567148] | 0% | 13% | 0% | 0% | 30% | 0% | 97.4% | 45% | 98.9% | 0%
CC(=O)N1CCN(c2ccc(Nc3nccc(-c4sc(C(C)C)nc4-c4cccc(NS(=O)(=O)c5cccc(Cl)c5)c4)n3)cn2)CC1 [GSK1660437] | 0% | 29% | 21% | 0% | 0% | 0% | 97.7% | 82% | 92% | 40%
COc1cccc(C(=O)Nc2cccc(Oc3ccc4nc(NC(=O)C5CC5)cn4n3)c2)c1 | 5% | 98.4% | 87% | 94.5% | 0% | 85% | 98.5% | 4% | 10% | 6%
CCn1c(-c2nonc2N)nc2c(C#CC(C)(C)O)ncc(OCCCCN)c21.O=C(O)C(F)(F)F.O=C(O)C(F)(F)F [GSK507274] | 0% | 3% | 0% | 0% | 27% | 29% | 6% | 5% | 0% | 41%
Cc1ccc(S(=O)(=O)Nc2ccc(Nc3nccc(Nc4cccc5[nH]ncc45)n3)cc2)cc1 [GSK581271] | 12% | 30% | 29% | 0% | 3% | 26% | 31% | 14% | 0% | 39%
CSc1cccc2c(-c3ccncn3)c(-c3ccc(F)cc3)nn12 [GW514786] | 9% | 26% | 15% | 0% | 4% | 2% | 20% | 34% | 13% | 0%
Cn1cc(-c2[nH]c3cc(NC(=O)[C@H](N)C4CCCCC4)cc4c3c2C=NNC4=O)cn1 | 4% | 10% | 15% | 0% | 1% | 0% | 92.4% | 64% | 77% | 36%
O=C(Nc1cccc(-c2nn3ccccc3c2-c2ccnc(Nc3cccc(C(F)(F)F)c3)n2)c1)c1c(F)cccc1F [GSK292658] | 0% | 0% | 2% | 0% | 5% | 0% | 25% | 80% | 0% | 90%
C[C@@H]1CC[C@@H](C(=O)Nc2ccccc2)CN1c1cc(-c2ccc3c(N)n[nH]c3c2)nc(N)n1 [GSK2286062] | 0% | 4% | 5% | 0% | 0% | 10% | 14% | 44% | 0% | 0%
COc1cc2c(cc1OCCN1CCNCC1)ncc1c3ccc(C#N)cc3[nH]c21 | 0% | 0% | 0% | 2% | 0% | 0% | 55% | 4% | 0% | 28%
Cn1cc(-c2ccc3c(c2)CCN3C(=O)Cc2cccc(Cl)c2)c2c(N)ncnc21 [GSK2606590] | 13% | 34% | 15% | 0% | 9% | 8% | 86% | 5% | 0% | 0%
Clc1ccc(-c2nn3ncccc3c2-c2ccnc(Nc3ccc4c(c3)OCCO4)n2)cc1 [GW829116] | 35% | 3% | 18% | 13% | 7% | 0% | 65% | 32% | 8% | 84%
O=C(O)C(F)(F)F.O=C(O)C(F)(F)F.O=c1[nH]ccc2nc(N[C@@H]3CCCNC3)nc(Nc3ccc(S(=O)(=O)N4CCOCC4)cc3)c12 [GSK2177277] | 58% | 39% | 31% | 0% | 15% | 21% | 30% | 2% | 45% | 12%
